High-throughput results from PubChem.
The full list was thinned out, with hits kept by preference.
TbREL1 inh: TbREL1 inhibition, primary screen. TbREL1 RNA ligation, FRET fluorescence. AID 1117264. inhibition, % at 9.66 µM. hit rate 0.49% among 89,000;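 active = inhibition above the mean inhibition across all screened compounds plus 3 SD, cut at about 11% in these data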
Target sequence (P86926 whole entry, looked up): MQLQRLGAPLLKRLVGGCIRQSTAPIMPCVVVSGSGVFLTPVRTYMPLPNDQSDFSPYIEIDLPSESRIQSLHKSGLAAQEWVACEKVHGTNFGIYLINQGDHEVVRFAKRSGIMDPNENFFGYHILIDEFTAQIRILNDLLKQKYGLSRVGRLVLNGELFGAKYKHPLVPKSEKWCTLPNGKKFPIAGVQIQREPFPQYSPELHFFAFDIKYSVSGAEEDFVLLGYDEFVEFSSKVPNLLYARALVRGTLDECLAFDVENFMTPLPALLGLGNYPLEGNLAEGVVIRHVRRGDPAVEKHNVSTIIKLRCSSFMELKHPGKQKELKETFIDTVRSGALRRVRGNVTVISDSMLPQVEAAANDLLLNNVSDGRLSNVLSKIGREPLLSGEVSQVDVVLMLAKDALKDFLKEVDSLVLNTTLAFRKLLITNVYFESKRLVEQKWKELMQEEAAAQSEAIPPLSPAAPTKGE
TbREL1 conf: TbREL1 inhibition, confirmation; TbREL1 RNA ligation, FRET fluorescence; AID 1117282; inhibition, % at 9.66 µM; hit rate 37% among 390; shares compounds with TbREL1 inh;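 active = mean inhibition across replicates above a set limit taken from the earlier primary screen, cut at about 11% in these data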
Hits are given with their value; . = inactive.

SMILES	TbREL1 inh	others
Cc1ccc(NC(=O)c2cccc(NC(=O)/C=C/c3ccco3)c2)cc1C	.
O=C1COc2ccc(C(=O)COC(=O)/C=C/c3ccc(Br)o3)cc2N1	18	TbREL1 conf=.
Cc1cc(=O)[nH]c(SCC(=O)Nc2cccc(C)c2C)n1	.
Nc1cccc2cc(S(=O)(=O)O)ccc12	26	TbREL1 conf=.
OC(COC(c1ccc(Cl)cc1)c1ccc(Cl)cc1)CN1CCCC1 (stereo not given)	.
O=C(CN1C(=O)CCSc2ccccc21)Nc1ccc(F)cc1F	.
Cc1ccc(-n2c3c(c(O)c(-c4ccccc4)c2=O)C(=O)CC(C)(C)C3)cc1	.
COC(=O)c1ccccc1NC(=O)NCC1CCN(Cc2ccc(OC)cc2)CC1	.
Cc1ccc(-n2c(SCC(=O)Nc3ccc(OCc4ccccc4)cc3)nnc2-c2cnccn2)cc1	.
Cc1nnc(N=c2ssnc2Cl)o1	13.4	TbREL1 conf=19.5
Cc1n[nH]c(C)c1S(=O)(=O)NCCc1ccccc1	.
COc1ccc(-n2c(-c3ccccc3)nnc2-c2ccc(Cl)cc2)cc1	.
C#CCOCCOCCOCCNc1nc(N2CCN(C(=O)[C@H](CCCN=C(N)N)n3cc(C(N)[C@@H](C)CC)nn3)CC2)nc(N2CCN(C(=O)[C@H](CCC(=O)O)n3cc([C@@H](N)CCCCN)nn3)CC2)n1 (stereo not given in full)	.
CCOc1cccc(=O)c2c(C)n(-c3ccc(C(=O)O)cc3)c(C)c12	46	TbREL1 conf=11
CCC(=O)N1CCc2cc(Br)c(S(=O)(=O)N3CCC(C(=O)NCCCOC(C)C)CC3)cc21	.
Cc1ccc(-n2c(SCC(=O)c3ccc(F)cc3)nnc2-c2cccnc2)cc1	.
Cc1ccc(Cn2cc(COC(=O)NCC(C)C)nn2)cc1	.
O=C(N1CCC(C(O)(c2ccccc2)c2ccccc2)CC1)n1ncc(C(O)(c2ccccc2)c2ccccc2)n1	.
CCOc1ccc(-n2c(SCC(=O)Nc3ccc(S(=O)(=O)Nc4cc(C)nc(C)n4)cc3)nnc2-c2ccc(C)cc2)cc1	.
COC(=O)C1=C(C)N(Cc2ccccc2C(F)(F)F)C(=NCc2ccc(OC)cc2)NC1c1cccc(Cl)c1 (stereo not given)	19	TbREL1 conf=18
Cc1cc(N2CCN(CCO)CC2)n2nc(C)nc2n1	.
O=C1/C(=C\c2ccco2)SC(=S)N1C1CCS(=O)(=O)C1 (stereo not given)	19	TbREL1 conf=.
COc1ccc(-n2c(SCC(=O)NN=Cc3c(O)ccc4ccccc34)nnc2-c2ccc(C(C)(C)C)cc2)cc1	.
COc1ccc(S(=O)(=O)N2CCN(CC(O)CN3CCOCC3)CC2)cc1 (stereo not given)	.
COC1=CC(=O)c2nc(Cl)ccc2C1=O	20	TbREL1 conf=30
SMILES	TbREL1 inh	others
COc1cc(-c2c(C(=O)c3ccccc3)[nH]c(N)c2C(N)=O)ccc1O	.
Oc1ccc(CNc2cccnc2)c2cccnc12	.
COc1cc(NC(=O)c2cnc(N)s2)cc(C(=O)Nc2cccc(C(F)(F)F)c2)c1	32	TbREL1 conf=21
CCOc1ccc(N(CC(=O)Nc2c(C)n(C)n(-c3ccccc3)c2=O)S(=O)(=O)c2ccc(C)c(C)c2)cc1	.
C=CCCC(=O)N(Cc1ccccc1)c1ccccc1C(=O)Nc1cc(OC)ccc1OC	.
O=C(O)c1ccc(CSc2nnc(-c3ccncc3)n2-c2ccc(Br)cc2)cc1	.
CSCCC(NC(=O)COc1ccccc1)C(=O)N1CCN(c2ccccc2O)CC1 (stereo not given)	42	TbREL1 conf=.
C=CC(=O)NC1CCCCN(CC)C1=O (stereo not given)	.
Cc1nn(C)c(C)c1NC(=O)C12CC3CC(CC(C3)C1)C2	.
CCn1c(SCC(=O)Nc2ccc(C(C)C)cc2)nnc1-c1ccc(C(C)(C)C)cc1	.
Cc1ccc(-c2cc(-c3nnc4sc(COc5ccccc5)nn34)[nH]n2)cc1	.
N=C1S/C(=C\c2ccc(-c3ccccc3C(=O)O)o2)C(=O)N1c1ccc2c(c1)OCO2	.
COc1ccc(CCn2c(C)nc3c(c(=O)c4ccccc4n3C)c2=O)cc1	.
COc1cc(C(=O)O)ccc1OCc1ccccc1	.
O=C(Nc1ccccc1)N1CCN(c2ccc(F)cc2)CC1	.
CCC(=O)Nc1ccc(C(=O)NNC(=O)c2ccccc2)cc1	.
O=C(CN1CCN(Cc2ccccc2)CC1)N/N=C\c1c2ccccc2cc2ccccc12	.
Cc1cc(NC(=O)C23CC4CC(CC(C4)C2)C3)n[nH]1	12	TbREL1 conf=.
COc1ccc2c(c1)CCCN2C(=O)C1CCCN(S(=O)(=O)c2cccc3ccccc23)C1 (stereo not given)	.
Cc1nc2cc(C(=O)N3CCN(C(=O)C(Cl)Cl)CC3)ccc2n1C1CCCC1	.
COC(=O)[C@@]1(C(C)C)N=C(c2cc(OC)c(OC)c(OC)c2)[C@]2(O1)C(=O)N(Cc1cn(Cc3ccccc3)nn1)c1ccc(F)cc12	.
C[C@H]1C(=O)CC[C@@]23CCCN2C(=O)CCC[C@@H]13	.
C[N+]1=C2N[C@@H](c3ccccc3)CC(=O)N2/C(=C\c2ccccc2)[C@@H]1Cc1ccccc1	.
CC(C)[C@H]1/C(=C/C2CC2)N2C(=O)C[C@H](c3cccc(C(F)(F)F)c3)N=C2N1Cc1ccc2c(c1)OCO2	.
C[C@@H]1CCN(C2CC2)S(=O)(=O)c2ccc(N3CC[C@@H](N(C)C)C3)cc2O1	.
SMILES	TbREL1 inh	others
O=C(NC1CCCCC1)C1CCCN(S(=O)(=O)c2cccc3cccnc23)C1 (stereo not given)	13	TbREL1 conf=.
COc1cccc(OCCNCc2ccccc2)c1	.
CN(C)CCCN(C(=O)c1ccc(C(=O)c2ccccc2)cc1)c1nc2c(F)cccc2s1	.
CCOC(=O)C1(Cc2ccccc2)CCN(Cc2ccnc3ccccc23)CC1	.
COC(=O)C1=C(C)N(Cc2ccc(Cl)cc2)C(=S)NC1c1ccc(OC)cc1 (stereo not given)	.
Clc1ccc(OCCOc2ccc(Br)nc2Br)c(Cl)c1	.
O=C(Cn1nnc(-c2ccccc2F)n1)Nc1ccc(Cl)cc1	.
Clc1ccc(OCCCNCc2ccccc2)c(Br)c1	.
CN(C(=O)COC(=O)c1cc([N+](=O)[O-])ccc1N1CCOCC1)C1CCCCC1	.
O=C(OCCOc1ccc(Br)cc1)c1cnccn1	.
COc1cc(NC(=O)C2CCCN(S(=O)(=O)c3cc(OC)ccc3OC)C2)cc(OC)c1 (stereo not given)	.
COc1ccc2c(C(c3ccccc3O)C3CCCN3S(=O)(=O)c3ccc(C)cc3)cn(C)c2c1 (stereo not given)	.
O=C(CSc1nnc(COc2ccccc2)n1-c1ccc(Cl)cc1)Nc1ccccc1-c1ccccc1	.
O[C@@H](Cc1ccccc1)[C@@H](/C=C/c1ccccc1)NCCc1ccccc1	11	TbREL1 conf=.
C/C(=N\NC(=O)CSc1nnc(-c2ccccc2)n1-c1ccc(C)cc1)c1ccc(-c2ccccc2)cc1	.
Cc1ccc(NC(=O)C2CCCN(c3nnc(-n4cccc4)s3)C2)c(C)c1 (stereo not given)	.
CN(C)CCCN(C(=O)c1ccc(S(=O)(=O)N2CCCCCC2)cc1)c1nc2c(F)cccc2s1	.
Cc1cccc(C)c1NC(=O)Cn1nnc(-c2ccncc2)n1	.
O=C(Nc1ccccc1)N1CCCN(c2ccc(C(F)(F)F)cc2[N+](=O)[O-])CC1	.
